# From PubChem
# Hits are enriched below; roughly 2.2% of the tested compounds scored in any of these assays.
# DENV2 CPE: DENV2-induced cell death inhibition; 1.7% of 350,000 active; AID 651640; CPE inhibition, % at 9.99 µM; DENV2-infected cells, cytopathic effect rescue, plate reader; in the data active means CPE inhibition above about 20%, passing the limit was not always enough; inconclusive means no clear call, values can overlap the other calls; tested in BHK-21 cells;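 further: 0% = median of neutral control wells and 100% = median of positive control wells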
# miR-122 sensor: inhibitors of miR-122 in Huh7 cells | Huh7 miR-122 Renilla luciferase sensor, 48 h; neutral wells = 0, positive control = 100 | activation (reporter increase), % at 12.5 µM | 0.3% of 340,000 active | AID 602342;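 active means mean replicate activation score at least 90 and every replicate individually at or above 90; inconclusive means only one of the two criteria met; inactive means neither criterion met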;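 further: higher luciferase means less miR-122 activity so hits act as miR-122 inhibitors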
# PvdQ acylase: blocks Pseudomonas aeruginosa PvdQ acylase activity; purified PvdQ acylase, fluorescence plate reader; inhibition, % at 10 µM; 0.063% of 340,000 active; in the data active means inhibition above about 30%, passing the limit was not always enough; inconclusive means no clear call, values can overlap the other calls;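 further: 0% = vehicle neutral wells and 100% = reference inhibitor wells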
# PGC1a acetyl inh: PGC1a acetylation modulation, inhibitor mode; 0.17% of 350,000 active; U2OS PGC1a acetylation, AlphaScreen anti-acetyl-lysine; with virally co-expressed GCN5 acetyltransferase; inhibition, % at 15.6 µM; AID 651687;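 active means every replicate shows inhibition of at least 40%; inconclusive means mean inhibition at least 40% but some replicate below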;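 further: 0% = neutral control wells and 100% = positive control wells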
# Statin myotox sup: protects C2C12 myotubes from simvastatin toxicity; AID 602340; 0.78% of 330,000 active; ATP luminescence, 48 h; scaled: DMSO 0, geranylgeraniol control 100; rescue of ATP level, % at 7.49 µM;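 active means mean ATP rescue above about 67%, or every replicate alone reaching that limit, limit read from the data, passing the limit was not always enough; inconclusive means no clear call, values can overlap the other calls; inactive means mean under the limit and some replicate under it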;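 further: myotubes were challenged with 10 µM simvastatin during compound exposure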
# Numbers without * were called inactive; ? = inconclusive; · = no result given; [ ] = dose if it differs, or a comment.
SMILES,DENV2 CPE,miR-122 sensor,PvdQ acylase,PGC1a acetyl inh,Statin myotox sup
CCOCC(=O)NCc1ccc2c(c1)OCO2,·,-9,-13,-3,76*
CO[C@@H]1CN(C)C(=O)c2cc(NC(=O)c3ccc(-c4ccccc4)cc3)ccc2OC[C@@H](C)NC[C@@H]1C,1,·,·,-16,-38
Cc1cccc2sc(NC(=O)CN(C)S(=O)(=O)c3cccs3)nc12,·,-9,-22,-1,·
CCCN1C[C@H](C)[C@H](OC)CN(C)C(=O)c2cc(NC(=O)Nc3ccccc3F)ccc2OC[C@H]1C,1,·,·,8,30
O=C(Cn1c(=O)n(CC2CCCO2)c(=O)c2ccccc21)c1ccc(Cl)c(Cl)c1 (centres undefined),·,6,5,-10,80*
N#C[C@@H]1[C@H](c2ccc(C#Cc3ccccc3F)cc2)[C@H](CO)N1C(=O)C1CCC1,102*,·,·,-6,-4
Cn1cnc(S(=O)(=O)N2CC[C@@H]3[C@H](CO)Nc4ccc(-c5ccc(F)cc5)cc4[C@@H]32)c1,46*,1[16.7 µM],·,8,-10
C[C@@H]1CC[C@]2(O[C@H](CCO)C[C@H](O)[C@H]2O)O1,39*,1,-26,-7,·
S=C1NC2(CCCCC2)N=C1c1ccccc1,·,·,-5,·,·
CO[C@H]1CN(C)C(=O)c2ccc(NC(=O)c3cnccn3)cc2OC[C@H](C)NC[C@H]1C,53*,·,·,1,9
CC1(C)CC(=O)C2=C(C1)c1c(ccc3ccccc13)NC2c1ccco1 (centres undefined),1,11,-12,-6,18
CCS(=O)(=O)N1CC(=O)N2[C@H](CO)[C@@H](c3ccc(C#CCC(C)C)cc3)[C@@H]2C1,48*,·,·,-2,·
C/C(=N\NS(=O)(=O)c1ccc(C)cc1)c1ccc(C)o1,3,9,1,-1,0
Cn1cnc(S(=O)(=O)N[C@H]2CC[C@@H](CC(=O)Nc3ccc(-c4ccccc4)cc3)O[C@H]2CO)c1,?,·,·,·,-2
O=C(NCc1ccccc1)[C@H]1CCCN1C(=O)[C@H]1CCCN1C(=O)c1ccc(Cl)cc1,44*,·,·,·,·
C[C@H]1CN([C@@H](C)CO)S(=O)(=O)c2ccc(Br)cc2O[C@@H]1CN(C)C(=O)C1CCC1,·,7[16.7 µM],·,7,-9
COc1ccc(-c2ccc3c(c2)[C@@H]2[C@@H](CCN2C(=O)c2ccc4c(c2)OCO4)[C@@H](CO)N3)cc1,74*,0[16.7 µM],·,13,?
CCC(CC)NC(=O)COC(=O)c1ccc(OCC(=O)Nc2ccccc2OC)c(OC)c1,·,-10,-7,14,67*
COc1ccc(CC(NC(C)=O)C(=O)NC2CCN(c3nc(C)cc(C)c3C#N)CC2)c(OC)c1 (centres undefined),·,-8,-8,5,-45
COc1ccc(C2(NC(C)=O)CCN(C(=O)c3cccs3)CC2)cc1,·,-6,-12,-10,99*
C[C@H]1CCCCO[C@@H](CN(C)C(=O)c2ccncc2)[C@@H](C)CN([C@@H](C)CO)C(=O)c2cc(N(C)C)ccc2O1,1,-1[16.7 µM],·,19,24
C[C@H](CO)N1C[C@H](C)[C@H](CN(C)C(=O)Nc2ccc3c(c2)OCO3)OCCCC[C@H](C)Oc2ccc(NC(=O)Nc3ccccc3)cc2C1=O,-7,-2[16.7 µM],·,12,·
Cc1noc(C)c1S(=O)(=O)N(C)C[C@@H]1OCCCC[C@@H](C)Oc2ccc(NS(=O)(=O)c3ccc(Cl)cc3)cc2C(=O)N([C@@H](C)CO)C[C@H]1C,36*,-7[16.7 µM],·,-18,·
O=C1c2cccc3c([N+](=O)[O-])ccc(c23)C(=O)N1c1ccc(Cl)cn1,·,8,11,38,129*
C[C@H]1CN([C@@H](C)CO)C(=O)c2cc(-c3ccccc3)cnc2O[C@@H]1CN(C)C(=O)C1CCCCC1,47*,·,·,-1,·
SMILES,DENV2 CPE,miR-122 sensor,PvdQ acylase,PGC1a acetyl inh,Statin myotox sup
C[C@@H]1CN([C@H](C)CO)C(=O)c2cccc(NS(=O)(=O)c3ccc(Cl)cc3)c2O[C@@H]1CN(C)S(=O)(=O)c1cccs1,76*,-2[16.7 µM],·,-7,·
CCCC(=O)Nc1ccc2c(c1)C(=O)N(C)[C@H]1CC[C@H](CC(=O)NCCCN(C)C)O[C@@H]1CO2,61*,-6[16.7 µM],·,1,-7
Cc1ccccc1-c1ccc([C@H]2[C@@H](CO)N3C(=O)CN(C(=O)c4ccccn4)C[C@@H]23)cc1,-7,·,·,-4,·
COc1ccc(CNC(=O)C2CCCN(S(=O)(=O)c3c(C)n[nH]c3C)C2)cc1 (centres undefined),·,4,2,11,11
CCCC(=O)Nc1ccc2c(c1)OC[C@H](C)N(C(=O)c1ccccn1)C[C@H](C)[C@@H](OC)CN(C)C2=O,-10,·,·,6,1
CC1CCCC(C)N1C(=O)C1CC(c2ccc(F)cc2)=NO1 (centres undefined),·,-1,2,-4,92*
CC(C)NC(=O)Nc1cccc2c1O[C@@H](CN(C)S(=O)(=O)c1ccc(Cl)cc1)[C@@H](C)CN([C@H](C)CO)C2=O,-2,-6[16.7 µM],·,-2,-5
C[C@H](CO)N1C[C@H](C)[C@H](CN(C)Cc2ccc(C(F)(F)F)cc2)OCCCC[C@H](C)Oc2ccc(NS(=O)(=O)c3cccs3)cc2C1=O,-1,·,·,9,·
C[C@@H]1CCCCO[C@@H](CN(C)S(=O)(=O)c2cn(C)cn2)[C@H](C)CN([C@@H](C)CO)C(=O)c2cc(NS(=O)(=O)c3ccc(Cl)cc3)ccc2O1,28*,5[16.7 µM],·,-27,·
CC(C)C1Cc2[nH]c(=S)[nH]c(=O)c2C(c2ccc(F)cc2)O1 (centres undefined),32*,-2,·,3,-3
COc1ccc2c3c([nH]c2c1)[C@H](CO)NCC31CCN(Cc2ccccc2)CC1,7,·,·,3,·
O=C(CSc1nnc(COc2ccccc2)n1Cc1ccco1)c1ccc(F)cc1,·,14,-10,·,3
C[C@H](CO)N1C[C@H](C)[C@H](CN(C)C(=O)Nc2ccccc2)Oc2c(NC(=O)NC3CCCCC3)cccc2C1=O,-1,0[16.7 µM],·,2,9
Cc1ccc(-c2cnc3c(c2)C(=O)N([C@H](C)CO)C[C@H](C)[C@H](CN(C)C(=O)Cc2ccccc2)O3)cc1,76*,0[16.7 µM],·,-13,29
CO[C@H]1CN(C)C(=O)c2cc(NS(=O)(=O)Cc3ccccc3)ccc2OC[C@H](C)NC[C@@H]1C,-8,·,·,3,11
CCS(=O)(=O)Nc1ccc2c(c1)C(=O)N(C)C[C@H](OC)[C@@H](C)CN[C@@H](C)CO2,25*,1[16.7 µM],·,·,14
COc1ccc(NC(=O)N(C)C[C@@H]2Oc3ccc(NC(=O)C4CCCCC4)cc3C(=O)N([C@@H](C)CO)C[C@H]2C)cc1,6,-5[16.7 µM],·,8,2
CC(=O)c1ccc(N2CCN(C(=S)Nc3ccc(Cl)c(Cl)c3)CC2)cc1,53*,·,-8,·,·
O=C(C[C@H]1CC[C@H]2[C@@H](COC[C@@H](O)CN2C(=O)c2ccncc2)O1)NCc1ccc(-c2ccccc2)cc1,1,-4[16.7 µM],·,0,12
Cc1ccc(C)c(S(=O)(=O)NCc2ccc(C(=O)N3CCCCC3C)cc2)c1 (centres undefined),·,-5,-13,2,114*
